Assay [1] concerns Vero E6 infected with SARS-CoV-2. Kind of assay: morphology score (similarity to uninfected cells); higher = more like uninfected cells. The conditions noted are these: 24 h.
The test system is the same in assay [2]. Kind of assay: SARS-CoV-2 infection rate relative to infected DMSO; higher = more infection, active = 60 or less. The conditions noted are these: 24 h.

Each structure is given as a SMILES string.

In assay [1], `C[C@@H]1O[C@@H]1P(=O)(O)O` (10 µM) yielded a morphology score of 0.00316. Further, the SARS-CoV-2 infection rate in assay [2] was 104% (inactive).

Take `Cc1ccc(S(=O)(=O)/C=C/C#N)cc1` (0.833333 µM): the morphology score in assay [1] was 0.173. The SARS-CoV-2 infection rate in assay [2] was 112% (inactive).

In the case of `O=P1(NCCCl)OCCCN1CCCl` (stereo unspecified) [ifosfamide] (10 µM), the morphology score in assay [1] was found to be 0.188. In addition, in assay [2], the SARS-CoV-2 infection rate is 97.5% (inactive).

`CC(=O)Nc1ccc(C(=O)NC(C)(C)C)cc1` (10 µM) registered a morphology score in assay [1] of 0.0601. Moreover, the SARS-CoV-2 infection rate in assay [2] is 106% (inactive).

Turning to `COc1ccc2c(c1)c(CC(=O)N1CCOCC1)c(C)n2C(=O)c1ccc(Cl)cc1` (10 µM), in assay [1], the morphology score came to 0.131. Besides, the SARS-CoV-2 infection rate in assay [2] is 112% (inactive).

Regarding `COc1cc(C[C@@H]2NCCc3cc(O)c(O)cc32)cc(OC)c1OC` [trimethoquinol] (10 µM), the morphology score in assay [1] came to 0.0323. Also, the SARS-CoV-2 infection rate in assay [2] was 99.5% (inactive).

In turn, `CC/C(=C(/CC)c1ccc(OP(=O)(O)O)cc1)c1ccc(OP(=O)(O)O)cc1` [fosfestrol] (10 µM) returned a morphology score in assay [1] of 0.11. The SARS-CoV-2 infection rate in assay [2] is 96% (inactive).

Take `NS(=O)(=O)c1cc2c(cc1Cl)NC(C1CC3C=CC1C3)NS2(=O)=O` (stereo unspecified) [cyclothiazide] (10 µM): the morphology score in assay [1] is 0.0121. Also, the SARS-CoV-2 infection rate in assay [2] is 106% (inactive).

Source of the values: the supplement of paper PMC13380429.
